Assay outcomes deposited in PubChem BioAssay by National Center for Advancing Translational Sciences (NCATS).
Shown are actives, neighbours in structure and some others; about 8% of the full set was active somewhere.
HCMV inh = qHTS Assay for inhibitors of the human cytomegalovirus (HCMV). HFF cells, HCMV-luciferase reporter, 72 h; stronger effect = lower value. activity change, negative = inhibition, % at 57.5 µM. 4.5% of 410,000 active. AID 1259415, 2018; in the data active = activity change below about -60%; inconclusive = no clear call, values can overlap the other calls; inactive = above about -39%
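Steps: HFFs plated, 16 h 37C; compounds added; HCMV-luciferase added to MOI 1 PFU/cell; 72 h 37C; OneGlo reagent, 5 min room temperature; luminescence read, normalized to controls.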
SARS PLpro yeast = qHTS of Yeast-based Assay for SARS-CoV PLP. S. cerevisiae expressing SARS-CoV PLpro, growth rescue. 0.19% of 330,000 active. Potency, µM (series often up to 32.9 µM), usual class: activators; calls by dose curve; note: nearly all actives have a fitted effect of over 55% in size
Lassa entry inh = qHTS for Inhibitors of binding or entry into cells for Lassa Virus; Lassa virus pseudotype entry inhibition, cell reporter; Potency, µM (top dose mostly 37.9 µM), actives largely listed as inhibitors; 1.2% of 300,000 active; AID 540256, 2011; calls by dose curve; tested in HEK293 cells; note: nearly all actives have a fitted effect of over 50% in size
HCV inh = qHTS Assay for Inhibitors of Hepatitis C Virus (HCV); 3.4% of 340,000 active; Potency, µM (titrated, usually from 41.8 µM), most hits filed as inhibitors; Huh7.5.1 HCVcc-Cre infection, luciferase reporter, 44 h; active = well fitted inhibition curve with a large enough effect; inconclusive = small, poorly fitted or top-dose-only effect, or another doubt; inactive = no such curve, though single readings can be large or run the other way
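Whole-lifecycle infectious HCVcc-Cre system; cells 1,000/well, compound then virus (~0.5 moi) added 4 h after plating, 44 h culture. Luciferase read 15 sec following 15 min substrate incubation, room temp.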
FMDV inh = High Throughput Screening for Foot and Mouth Disease Virus Antivirals | FMDV antiviral cell-based qHTS | Potency, µM (titrated, usually from 57.9 µM), most hits filed as inhibitors | 1.2% of 410,000 active; calls by dose curve; tested in HEK293T cells; note: read-out not given here; nearly all actives have a fitted effect of over 45% in size
MARV entry inh = qHTS for inhibitors of binding or entry into cells for Marburg Virus. Marburg virus pseudotyped entry inhibition, cell reporter. Potency, µM (titrated, usually from 37.8 µM), usual class: inhibitors. 1.8% of 300,000 active; calls by dose curve; tested in HEK293 cells
Numbers stand for hits; i = inactive; ? = inconclusive; nt = no result given; ! = not active in a repeat.

SMILES	HCMV inh	SARS PLpro yeast	Lassa entry inh	HCV inh	FMDV inh	MARV entry inh
COCCCNC(=S)N1CCN(c2nc(C)nc3sc4c(c23)CCCC4)CC1	?	i	nt	10µM	i	nt
Cc1csc(SCC(=O)N2CCOc3ccc(C(O)C4CCCCC4)cc3C2)n1 (stereo not given)	nt	nt	nt	nt	i	nt
Cc1cccc(-n2cc[nH]c2=S)c1C	-69	i	i	i	i	?
NC(=O)c1nsc(C(=O)N(c2ccccc2)C(C(=O)NCc2ccc(F)cc2)c2ccco2)c1N (stereo not given)	?	i	?	?	i	?
CCc1cccc(-n2nnc(-c3nsc(NC(=O)c4cccs4)n3)c2C)c1	i	nt	?	nt	i	nt
COc1ccc(CN2CCN(C(C)C(=O)NC(C)c3ccc(F)cc3)CC2)cc1F (stereo not given)	?	nt	i	i	i	?
N#CC1CN(Cc2ccccc2)CN(Cc2ccccc2)C1	-62.5	i	i	i	i	?
CCCOc1ccc(CNC(=O)c2cc3ccccn3n2)cc1	i	nt	?	nt	i	nt
O=C(/C=N\O)NCCCN1CCOCC1	nt	nt	nt	nt	nt	i
O=C(c1ccc2c(c1)OCO2)N1CC(=O)N2[C@H](C1)[C@@H](c1ccc(Br)cc1)[C@@H]2CO	i	nt	nt	nt	nt	nt
Cc1cc(OCCCCCN2CCCC2)ccc1Cl	i	i	nt	10µM	i	nt
O=C(COc1ccccc1)Nc1nc(-c2ccncc2)cs1	i	i	i	i	28µM	?
CCN(CC)CC(O)COc1ccc2c(c1)OCO2 (stereo not given)	-98	i	i	i	i	?
CC(=O)c1c(C)[nH]c(C(=O)CSc2ncnc3sc(-c4ccccc4)cc23)c1C	-77.3	i	i	?	i	?
COCCN(C(=O)Cn1nnc2ccccc21)C(C(=O)NC1CCCCC1)c1ccc(OC)cc1OC (stereo not given)	i	i	i	i	i	i
Cc1ccc(C(=O)N2CCN(c3ncnc4c(C)csc34)CC2)cc1	i	i	i	?	i	?
O=C(Nc1ccc(S(=O)(=O)Nc2ncccn2)cc1)C(F)(F)F	i	5µM	i	i	i	i
COc1ccc(-c2nc(NC(=O)CCNC(=O)c3ccco3)sc2C)cc1	i	i	nt	?	?	nt
NS(=O)(=O)c1ccc(CCNC(=O)c2ccc3c(c2)N(Cc2ccccc2)CCS3)cc1	-64	i	i	i	i	i
CCc1nnc(SCC(=O)Nc2ccc(F)cc2F)c2cc3sc(C)cc3n12	i	nt	i	nt	i	nt
CC(C)CCCCCCCCc1cccc(O)c1C(=O)O	i	nt	nt	nt	nt	nt
O=C(CN1CCOCC1)Nc1nc(-c2ccc(Cl)cc2)cs1	i	i	7.1µM	22µM	?	?
Nc1cccc(Nc2nc(OC(C(F)(F)F)C(F)(F)F)nc(OC(C(F)(F)F)C(F)(F)F)n2)c1	-107.2	i	?	?	i	?
COC(=O)c1cc(CNC(=O)c2ccc(N(C)C)cc2)cc(NC(=O)c2ccccc2Cl)c1	nt	nt	nt	nt	i	nt
CCN(CC)CCCNC(=O)c1c(C)oc2ncn(CC(C)C)c(=O)c12	i	nt	i	nt	i	nt
Cc1nc2c3ccccc3nc(SCC(=O)N3CC(C)CC(C)C3)n2n1 (stereo not given)	i	i	i	i	i	?
Cc1nc2ncnn2c(C)c1CCC(=O)Oc1ccccc1	-60.3	i	i	i	i	i
COc1ccc(CNCC(O)(c2ccccc2)c2ccc(F)cc2)cc1OC (stereo not given)	?	i	?	10µM	?	2.8µM
CN(Cc1cnn(-c2ccccc2)c1)C(=O)c1cccc(S(=O)(=O)N(C)c2ccccc2)c1	i	nt	nt	nt	i	nt
O=C(NCCc1ccccc1)c1nc2nc(-c3cccs3)cc(C(F)(F)F)n2n1	i	i	i	10µM	i	?
